Sampled rows, rich in hits. Any-hit rate of the full collection: about 4.1%.
DAX1 inh-1 = inhibitors of human orphan nuclear receptor DAX1 (NR0B1) | P51843 | HEK293 Gal4-DAX1 luciferase reporter, luminescence | inhibition, % at 6.75 µM | actives 0.99% (n = 340,000) | AID 504766;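 active means inhibition above the mean over all tested compounds plus 3 SD, cut at about 4.2% in these data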;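 further: 0% = DAX1-transfected cells with DMSO and 100% = empty-vector control cells with DMSO; inhibition shows as a rise in luminescence from relieved DAX1 repression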
Target sequence (P51843 207-470 limits assumed): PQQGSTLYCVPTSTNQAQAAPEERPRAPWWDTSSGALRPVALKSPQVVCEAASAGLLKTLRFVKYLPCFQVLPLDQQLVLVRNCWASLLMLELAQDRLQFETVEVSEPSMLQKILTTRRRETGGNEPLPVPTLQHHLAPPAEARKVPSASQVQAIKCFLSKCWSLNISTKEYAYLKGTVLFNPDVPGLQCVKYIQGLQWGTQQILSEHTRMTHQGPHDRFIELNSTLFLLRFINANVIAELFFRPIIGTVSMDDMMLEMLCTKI
ssDAF-12 act = activators of S. stercoralis DAF-12 nuclear receptor; activation, % at 6.8 µM; AID 652126; HEK293 ssDAF-12/GRIP1 lit1-tk-luc reporter, luminescence; % of 3 µM dafachronic acid response; actives 1% (n = 370,000);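 active means activation above the mean over all tested compounds plus 3 SD, cut at about 0.9% in these data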;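 further: 0% = DMSO-only wells and 100% = 3 µM delta7-dafachronic acid wells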
DAX1 inh-2 = DAX1 (NR0B1) inhibition, primary screen; AID 652010; actives 1.1% (n = 370,000); HEK293T StAR-luciferase reporter, SF-1/DAX-1 repression relief; inhibition, % at 6.8 µM;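 active means inhibition above the mean over all tested compounds plus 3 SD, cut at about 3.6% in these data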;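 further: 0% = DAX-1 cells with DMSO and 100% = cells lacking DAX-1 with DMSO; higher inhibition means more luminescence from relief of DAX-1 repression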
hcDAF12 agonist = H. contortus DAF-12 activation, primary screen; HEK293 hcDAF-12 lit1-tk-luc reporter, luminescence; 0% DMSO, 100% Δ7-dafachronic acid; activation, % at 6.8 µM; actives 1.4% (n = 370,000); AID 652067;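 active means activation above the mean of all tested compounds plus 3 SD, cut at about 5.5% in these data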;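 further: 100% = response to 3 µM Δ7-dafachronic acid high control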
hgDAF-12 ag = hgDAF-12 agonism, primary luciferase screen | HEK293 GAL4-hgDAF12 UAS-luciferase reporter, agonist luminescence; normalized to butyrate control | actives 1.8% (n = 370,000) | activation, % at 6.8 µM | AID 687014;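 active means activation above a cutoff set at the mean of all screened compounds plus 3 SD, cut at about 10% in these data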;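 further: 0% = DMSO wells and 100% = sodium butyrate wells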
* marks the source's active call; other numbers are inactive results; . = not tested or not shown.

SMILES	DAX1 inh-1	ssDAF-12 act	DAX1 inh-2	hcDAF12 agonist	hgDAF-12 ag
Cc1ccc(CN2CCC(c3nc4ccc(Cl)cc4[nH]3)CC2)cc1	0.4	-1.5	-0.8	0.9	-0.9
CCCC(=O)Nc1cc(Cl)ccc1C	6.5*	-1.8	0.0	0.6	-0.1
C/C(=N\NC(=O)c1ccccc1)c1ccc(NC(=O)c2cccs2)cc1	-0.4	-1.6	0.6	0.3	0.1
COc1cc2c(cc1NC(=O)C(C)N1CCN(S(=O)(=O)c3ccccc3[N+](=O)[O-])CC1)oc1ccccc12 (stereo unspecified)	1.2	0.6	0.8	6.0*	4.4
COc1ccc(C(=O)OCCCN(C)C2CN(Cc3cn(Cc4ccc([N+](=O)[O-])cc4)nn3)S(=O)(=O)C2)cc1OC (stereo unspecified)	.	-1.4	-3.5	-0.6	-3.1
CCCCN(C)C(=O)CNc1nnnn1-c1ccccc1	.	-1.4	1.1	0.8	0.5
O=C(CSc1n[nH]c(=O)n1C1CC1)c1ccc(F)cc1	.	-1.0	0.0	3.0	-1.7
COC(=O)C[C@@H]1CC[C@@H]2[C@@H](COc3ccc(NC(C)=O)cc3C(=O)N2C)O1	.	-1.1	0.3	0.8	4.5
COc1ccc(C)cc1N(C(=O)c1ccccc1)c1nc2ccccc2s1	-0.3	0.3	-0.3	3.5	1.4
COCCNC(=S)N(C)[C@H]1C[C@H]2c3[nH]c4ccccc4c3CCN2C(=O)[C@H]1[C@H](C)O	.	-0.1	1.0	-0.4	1.5
Cc1ccc2nc(CCc3ccc(N)cc3)[nH]c2c1	1.5	0.5	1.0	1.9	11.4*
O=C(/C=C/c1ccco1)N1CCN(S(=O)(=O)c2cccs2)CC1	6.6*	-1.2	-0.7	-1.9	0.0
O=C(Nc1cc(Cl)ccc1F)C1CCCN1S(=O)(=O)c1cccc2cccnc12 (stereo unspecified)	.	-2.0	-1.5	-3.8	-1.5
Oc1ccc(/C=N/N2CCCCC2)c(O)c1O	-0.1	-1.1	0.0	-5.7	-3.2
Cc1noc(C(=O)Nc2cccc(O)c2)c1Cl	-0.2	0.5	1.1	5.6*	3.6
CCN(CC)C(=O)CC[C@H]1CC[C@]2(CCCN(C(=O)C3CCCC3)C2)O1	.	-1.5	0.0	-0.8	4.9
Oc1ccc(Br)cc1-c1n[nH]c(=S)n1Cc1ccccc1	0.4	-1.9	0.0	3.5	-2.0
O=c1[nH]c2ccccc2nc1-c1cccs1	0.5	-0.5	1.2	2.4	4.4
Cc1cccc(CNC(=O)NC2CCCCN(Cc3cccc(Cl)c3)C2=O)c1 (stereo unspecified)	.	-1.9	-1.6	-3.5	-1.5
Nc1c(C(=O)N2CCOCC2)cnn1Cc1ccccc1	.	-1.4	0.5	0.6	-1.2
Cn1c(=NC(=O)c2ccc(S(=O)(=O)N3CCCc4ccccc43)cc2)sc2cc(S(C)(=O)=O)ccc21	0.6	-1.6	-0.1	0.3	-3.0
Cc1ccc(-c2nc3ccc(Cl)cn3c2CC(C)(C)C)cc1	-0.2	-0.7	0.7	-0.2	3.0
CCc1ccccc1N(CC(=O)NC1CCCCC1)C(=O)CCCC(=O)Nc1ccccn1	2.5	-0.8	-0.3	-1.9	0.3
CC1=NN(C(N)=S)C(=O)C1N=Nc1cccc(Cl)c1 (stereo unspecified)	1.0	0.7	0.8	6.1*	7.4
O=C1CCC[C@H]2C[C@H](NCc3ccco3)CC[C@]23CCCN13	.	-1.7	.	-1.2	-1.9
SMILES	DAX1 inh-1	ssDAF-12 act	DAX1 inh-2	hcDAF12 agonist	hgDAF-12 ag
O=C(NCc1ccc(F)cc1)c1c2c(nc3ccccc13)CCC2	-0.4	-0.5	4.5*	2.5	3.7
CN(C)CC[n+]1ccc(C(=O)c2ccccc2)cc1	5.1*	-0.4	-0.1	-0.5	-0.4
O=C(Nc1cc(Cl)ccc1N1CCOCC1)c1ccc(Br)o1	-0.1	-0.7	-0.5	0.5	0.6
COc1ccc(NC(=O)NC2CCCCCCC2)cc1OC	0.3	-0.7	4.4*	1.2	0.5
Cc1ccc2oc(=O)c(/C=C(\O)c3cccs3)nc2c1	5.6*	0.5	1.7	5.6*	8.1
COc1ccc(OC)c(S(=O)(=O)N2CCCC(c3noc(-c4ccc(C)cc4)n3)C2)c1 (stereo unspecified)	.	-1.9	-1.0	-2.2	0.4
C=CCOC(=O)/C(=C/c1cccc2ccccc12)NC(=O)c1ccccc1	4.3*	-1.1	0.0	-0.2	2.8
Cc1ccc(/C=N/NC(=O)C2(C)CC2(Br)Br)cc1 (stereo unspecified)	-1.5	2.0*	-0.5	-0.5	-1.1
COc1ccc(CN2C[C@H](COCc3ccccc3)Oc3cccc(F)c3S2(=O)=O)cc1	.	-1.0	-0.7	-1.2	1.8
OC(c1ccccc1)(c1ccccc1)C1CCN(CCCOc2ccc(-c3ccc(F)cc3F)cc2)CC1	.	-1.1	-0.5	-1.5	-1.1
O=[N+]([O-])c1ccc(/C=N/Nc2ccc3ccccc3c2)o1	1.5	-0.1	-1.5	6.4*	4.3
O=C(CN1CCC(NC(=O)Nc2ccc(Cl)cc2)CC1)Nc1ccc2c(c1)OCCO2	.	-1.0	0.2	-2.6	3.2
CC(=O)Cn1ncc(Br)c(Br)c1=O	6.6*	-2.0	-0.9	0.2	-0.2
CS(=O)(=O)Nc1ccc(C(=O)NCCSCc2ccccc2)cc1	5.4*	-1.7	1.2	-1.1	-0.7
OCCN(Cc1ccccc1)CC(O)COc1ccc(-c2ccccc2)cc1 (stereo unspecified)	0.9	-1.3	-0.2	-1.0	-1.5
COC(/C=C/Nc1ccc(C)cc1)=C(C#N)C#N	-0.4	0.2	0.3	5.6*	-0.5
Oc1c(/C=N/c2ccccn2)sc2ccccc12	4.7*	0.6	1.0	4.1	2.6
COC(=O)c1cc(-c2cnc(OC)nc2OC)c(=O)n2c1CCC2	.	-1.2	-1.2	1.6	-3.1
CC1CCCCN1Cc1c(O)ccc2c(=O)c(-c3ccc(Cl)cc3)coc12 (stereo unspecified)	0.7	-0.3	-0.1	5.8*	1.5
NC(CSC(c1ccccc1)(c1ccccc1)c1cccc2ccccc12)C(=O)O (stereo unspecified)	4.5*	.	.	.	.
Cc1cnc(C=O)c2cccc([N+](=O)[O-])c12	0.1	0.3	-0.7	5.9*	0.0
O=C(NC1CCC1)C1CCC(=O)N(Cc2cccc(F)c2)C1 (stereo unspecified)	0.5	-0.9	-0.7	-1.2	-1.1
O=C(c1csc2c1CCCC2)N1CCN(c2ccccc2)CC1	-1.0	1.1*	0.9	3.4	6.2
Cc1ccc(-c2cc(C(=O)NN=Cc3ccc(N(C)C)cc3)[nH]n2)cc1C	.	-1.0	0.2	2.8	4.0
O=C(NN1C(=O)C2C(C1=O)C1C=CC2C12CC2)c1cccc(Cl)c1 (stereo unspecified)	5.0*	-1.2	0.0	-1.2	-1.7
N=c1sccn1CC(=O)Nc1ccc(Cl)cc1[N+](=O)[O-]	4.4*	-1.5	-0.7	2.0	2.5

Screening data from PubChem.
